# According to PubChem BioAssay AID1159580 (chemical genetic matrix, 2015):
# Values joined by “and” are separate entries in the source; they are usually repeats but may differ in a detail not shown here. Equal values may be shown once. Hit rate of the full screen: of about 5,500 compounds, about 2,000 (36%) were called active. Another 18% or so got no clear call; they are omitted. The list shows a part of the results. Unmarked numbers belong to inactive results. No stated cut-off is given here; in the data, active means normalized growth mostly below about 0.91 (no sharp cut-off); inconclusive means no clear call, values can overlap the other calls; inactive means mostly above about 0.92.
# Assay: chemical genetic growth profiling, strain panel (AID 1159580);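 further: tested at 20 µM; growth read once vehicle control cultures reached saturation at 30 °C; 1 = growth at the plate median or of vehicle wells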
# Conditions: growth OD
smiles,measurement,setting,value
NCCc1ccc(O)cc1,normalized growth,"S. cerevisiae deletion strains, locus YJR075W, strain HOC1, stronger effect = lower value",1.01
same,normalized growth,"S. cerevisiae deletion strains, locus YKL009W, strain mrt4, stronger effect = lower value",0.992
same,normalized growth,"S. cerevisiae deletion strains, locus YKL068W, stronger effect = lower value",0.994
same,normalized growth,"S. cerevisiae deletion strains, locus YKL085W, strain MDH1 (second series), stronger effect = lower value",0.996
same,normalized growth,"S. cerevisiae deletion strains, locus YKL085W, strain MDH1, stronger effect = lower value",0.996
same,normalized growth,"S. cerevisiae deletion strains, locus YKL160W, strain elf1, stronger effect = lower value",1.01
same,normalized growth,"S. cerevisiae deletion strains, locus YKL190W, strain CNB1, stronger effect = lower value",1.01
same,normalized growth,"S. cerevisiae deletion strains, locus YKR001C, strain vps1, stronger effect = lower value",0.978
same,normalized growth,"S. cerevisiae deletion strains, locus YKR026C, strain gcn3, stronger effect = lower value",0.972
same,normalized growth,"S. cerevisiae deletion strains, locus YKR091W, strain srl3, stronger effect = lower value",0.986
same,normalized growth,"S. cerevisiae deletion strains, locus YLL001W, strain dnm1, stronger effect = lower value",0.982
same,normalized growth,"S. cerevisiae deletion strains, locus YLL026W, stronger effect = lower value",0.985
same,normalized growth,"S. cerevisiae deletion strains, locus YLL041C, strain sdh2, stronger effect = lower value",0.978
same,normalized growth,"S. cerevisiae deletion strains, locus YLR027C, strain aat2, stronger effect = lower value",0.984
same,normalized growth,"S. cerevisiae deletion strains, locus YLR039C, strain RIC1, stronger effect = lower value",1.02
same,normalized growth,"S. cerevisiae deletion strains, locus YLR058C, strain SHM2, stronger effect = lower value",1.01
same,normalized growth,"S. cerevisiae deletion strains, locus YLR102C, strain apc9, stronger effect = lower value",0.999
same,normalized growth,"S. cerevisiae deletion strains, locus YLR113W, strain HOG1, stronger effect = lower value",0.973
same,normalized growth,"S. cerevisiae deletion strains, locus YLR221C, strain rsa3, stronger effect = lower value",0.951
same,normalized growth,"S. cerevisiae deletion strains, locus YLR258W, strain gsy2, stronger effect = lower value",0.985
same,normalized growth,"S. cerevisiae deletion strains, locus YLR262C, strain YPT6 (second series), stronger effect = lower value",0.976
same,normalized growth,"S. cerevisiae deletion strains, locus YLR262C, strain YPT6, stronger effect = lower value",1.02
same,normalized growth,"S. cerevisiae deletion strains, locus YLR268W, strain sec22, stronger effect = lower value",0.993
same,normalized growth,"S. cerevisiae deletion strains, locus YLR320W, strain mms22, stronger effect = lower value",0.962
same,normalized growth,"S. cerevisiae deletion strains, locus YLR330W, strain CHS5, stronger effect = lower value",1.01
same,normalized growth,"S. cerevisiae deletion strains, locus YLR342W, strain FKS1 (second series), stronger effect = lower value",1
same,normalized growth,"S. cerevisiae deletion strains, locus YLR342W, strain FKS1, stronger effect = lower value",0.98
same,normalized growth,"S. cerevisiae deletion strains, locus YLR357W, strain rsc2, stronger effect = lower value",0.956
same,normalized growth,"S. cerevisiae deletion strains, locus YLR370C, strain arc18, stronger effect = lower value",0.984
same,normalized growth,"S. cerevisiae deletion strains, locus YLR371W, strain rom2, stronger effect = lower value",0.981
same,normalized growth,"S. cerevisiae deletion strains, locus YLR384C, strain iki3, stronger effect = lower value",0.958
same,normalized growth,"S. cerevisiae deletion strains, locus YLR418C, strain cdc73, stronger effect = lower value",1.02
same,normalized growth,"S. cerevisiae deletion strains, locus YML016C, strain PPZ1, stronger effect = lower value",1
same,normalized growth,"S. cerevisiae deletion strains, locus YML032C, strain rad52, stronger effect = lower value",1.02
same,normalized growth,"S. cerevisiae deletion strains, locus YML120C, strain ndi1, stronger effect = lower value",0.994
same,normalized growth,"S. cerevisiae deletion strains, locus YML124C, strain tub3, stronger effect = lower value",1
same,normalized growth,"S. cerevisiae deletion strains, locus YMR058W, strain fet3, stronger effect = lower value",0.973
same,normalized growth,"S. cerevisiae deletion strains, locus YMR078C, strain ctf18, stronger effect = lower value",0.99
same,normalized growth,"S. cerevisiae deletion strains, locus YMR125W, strain sto1, stronger effect = lower value",0.989
same,normalized growth,"S. cerevisiae deletion strains, locus YMR129W, stronger effect = lower value",0.973
same,normalized growth,"S. cerevisiae deletion strains, locus YMR205C, strain PFK2, stronger effect = lower value",1.01
same,normalized growth,"S. cerevisiae deletion strains, locus YMR223W, strain ubp8, stronger effect = lower value",1.01
same,normalized growth,"S. cerevisiae deletion strains, locus YMR231W, strain pep5, stronger effect = lower value",0.97
same,normalized growth,"S. cerevisiae deletion strains, locus YMR263W, strain SAP30, stronger effect = lower value",1.01 and 1
same,normalized growth,"S. cerevisiae deletion strains, locus YMR307W, strain GAS1, stronger effect = lower value",0.979 and 1.01
same,normalized growth,"S. cerevisiae deletion strains, locus YNL067W, strain RPL9B, stronger effect = lower value",1.01
same,normalized growth,"S. cerevisiae deletion strains, locus YNL071W, strain lat1, stronger effect = lower value",0.989
same,normalized growth,"S. cerevisiae deletion strains, locus YNL153C, strain GIM3, stronger effect = lower value",1.01 and 1.04
same,normalized growth,"S. cerevisiae deletion strains, locus YNL175C, strain NOP13, stronger effect = lower value",1.03
same,normalized growth,"S. cerevisiae deletion strains, locus YNL183C, strain NPR1, stronger effect = lower value",0.953
same,normalized growth,"S. cerevisiae deletion strains, locus YNL197C, strain WHI3, stronger effect = lower value",1
same,normalized growth,"S. cerevisiae deletion strains, locus YNL209W, strain ssb2, stronger effect = lower value",1
same,normalized growth,"S. cerevisiae deletion strains, locus YNL224C, strain SQS1, stronger effect = lower value",1
same,normalized growth,"S. cerevisiae deletion strains, locus YNL233W, strain BNI4, stronger effect = lower value",1
same,normalized growth,"S. cerevisiae deletion strains, locus YNL248C, strain rpa49, stronger effect = lower value",0.856 (active)
same,normalized growth,"S. cerevisiae deletion strains, locus YNL250W, strain rad50, stronger effect = lower value",0.995
same,normalized growth,"S. cerevisiae deletion strains, locus YNL271C, strain bni1, stronger effect = lower value",0.993
same,normalized growth,"S. cerevisiae deletion strains, locus YNL298W, strain CLA4, stronger effect = lower value",1
same,normalized growth,"S. cerevisiae deletion strains, locus YNL307C, strain MCK1, stronger effect = lower value",1.02
same,normalized growth,"S. cerevisiae deletion strains, locus YNL322C, strain KRE1 (second series), stronger effect = lower value",0.992
same,normalized growth,"S. cerevisiae deletion strains, locus YNL322C, strain KRE1, stronger effect = lower value",1 and 0.993
same,normalized growth,"S. cerevisiae deletion strains, locus YNR049C, strain mso1, stronger effect = lower value",0.98
same,normalized growth,"S. cerevisiae deletion strains, locus YNR052C, strain pop2, stronger effect = lower value",0.988
same,normalized growth,"S. cerevisiae deletion strains, locus YOL012C, strain htz1",0.829
same,normalized growth,"S. cerevisiae deletion strains, locus YOL147C, strain pex11, stronger effect = lower value",1
same,normalized growth,"S. cerevisiae deletion strains, locus YOR001W, strain rrp6, stronger effect = lower value",0.927
same,normalized growth,"S. cerevisiae deletion strains, locus YOR061W, strain CKA2, stronger effect = lower value",1.01
same,normalized growth,"S. cerevisiae deletion strains, locus YOR069W, strain VPS5, stronger effect = lower value",1
same,normalized growth,"S. cerevisiae deletion strains, locus YOR070C, strain gyp1, stronger effect = lower value",0.963
same,normalized growth,"S. cerevisiae deletion strains, locus YOR080W, strain dia2, stronger effect = lower value",0.968
same,normalized growth,"S. cerevisiae deletion strains, locus YOR083W, strain WHI5 (second series), stronger effect = lower value",1.03
same,normalized growth,"S. cerevisiae deletion strains, locus YOR083W, strain WHI5, stronger effect = lower value",1.01
same,normalized growth,"S. cerevisiae deletion strains, locus YOR106W, strain vam3, stronger effect = lower value",1.02
same,normalized growth,"S. cerevisiae deletion strains, locus YOR136W, strain idh2, stronger effect = lower value",0.996
same,normalized growth,"S. cerevisiae deletion strains, locus YOR144C, strain elg1, stronger effect = lower value",0.992
same,normalized growth,"S. cerevisiae deletion strains, locus YOR184W, strain ser1, stronger effect = lower value",1
same,normalized growth,"S. cerevisiae deletion strains, locus YOR231W, strain MKK1, stronger effect = lower value",0.963
same,normalized growth,"S. cerevisiae deletion strains, locus YOR265W, strain rbl2, stronger effect = lower value",1
same,normalized growth,"S. cerevisiae deletion strains, locus YOR270C, strain vph1, stronger effect = lower value",0.964
same,normalized growth,"S. cerevisiae deletion strains, locus YOR290C, strain snf2, stronger effect = lower value",1
same,normalized growth,"S. cerevisiae deletion strains, locus YOR316C, strain cot1, stronger effect = lower value",1
same,normalized growth,"S. cerevisiae deletion strains, locus YPL051W, strain arl3, stronger effect = lower value",0.987
same,normalized growth,"S. cerevisiae deletion strains, locus YPL055C, strain LGE1, stronger effect = lower value",1.01
same,normalized growth,"S. cerevisiae deletion strains, locus YPL078C, strain atp4, stronger effect = lower value",0.997
same,normalized growth,"S. cerevisiae deletion strains, locus YPL106C, strain sse1, stronger effect = lower value",0.987
same,normalized growth,"S. cerevisiae deletion strains, locus YPL240C, strain hsp82, stronger effect = lower value",0.976
same,normalized growth,"S. cerevisiae deletion strains, locus YPL241C, strain CIN2, stronger effect = lower value",1.01 and 1
same,normalized growth,"S. cerevisiae deletion strains, locus YPL256C, strain CLN2, stronger effect = lower value",0.953
same,normalized growth,"S. cerevisiae deletion strains, locus YPR119W, strain clb2, stronger effect = lower value",0.992
same,normalized growth,"S. cerevisiae deletion strains, locus YPR141C, strain kar3, stronger effect = lower value",0.996
same,normalized growth,"S. cerevisiae deletion strains, locus YPR163C, strain tif3, stronger effect = lower value",1.01
same,normalized growth,"S. cerevisiae deletion strains, locus YPR167C, strain met16, stronger effect = lower value",1.01
same,normalized growth,"S. cerevisiae deletion strains, strain wtn01, stronger effect = lower value",0.984
same,normalized growth,"S. cerevisiae strains, strain wild type, stronger effect = lower value",1
